# Pf Dd2 growth – Plasmodium falciparum Dd2 growth inhibition | P. falciparum Dd2 growth, SYBR Green, 72 h | AID 1347417 | 120,000 compounds, 4.3% hits | Potency, µM (series often up to 28.9 µM), inactives show top-dose activity, negative = inhibition, most hits filed as inhibitors; active = well fitted inhibition curve with a large enough effect;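 note: plate controls were DMSO vehicle for no effect and reference drug for full effect; nearly all actives have a fitted effect of over 65% in size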
#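 Readout: SYBR Green fluorescence, 485 nm excitation, 535 nm emission, after ~16 h lysis at 37C. Before that, Dd2-infected red cells (2.5% hematocrit) grew 72 h with compound, 29 uM top final concentration.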
# Active calls of the source: *; i = inactive; [ ] = another dose, or the depositor's remark. This is one part of a sample in which hits are shown more often than they occur. Potency is the fitted concentration of half-maximal effect.
SMILES,Pf Dd2 growth
O=C1CC2CCN(Cc3ccccc3)CC2CCN1 (configuration not stated),13.2%[44.1 µM]
Cc1nc(CCNC(=O)C2CCCCC2)no1,-5.1%
CC(C)CNC(=O)N1CC(Oc2ccccc2-c2nc(-c3ccccc3)no2)C1,-26.0%
CCOc1ccccc1C(=O)Nc1cc(-c2ccc(C)cc2)no1,-0.6%
COc1ccc(Nc2nnc(-c3ccc(C)c(S(=O)(=O)N4CCN(C)CC4)c3)c3ccccc23)cc1,8.91µM*
COc1ccc(-c2noc(-c3cccn3CC(=O)Nc3cccc(Cl)c3)n2)cc1F,2.51µM*
CN(CC1CCOCC1)S(=O)(=O)c1ccc(F)c(F)c1,-10.3%
CCN1c2cc(C(=O)NCc3cc(F)ccc3F)ccc2C(=O)N2CCCCC21 (configuration not stated),3.98µM*
CCOC(=O)c1cc(-c2ccc(C)cc2)n(CCC(=O)NCc2ccccc2)c1C,8.91µM*
COc1ccc(CN2C(=O)c3oc4ccc(F)cc4c(=O)c3C2c2ccc(O)cc2)cc1 (configuration not stated),-12.4%
COc1ccc(-c2nc(C)nc3c2CN([S+](=O)([O-])c2cccs2)CC3)cc1,-15.4%
COc1ccc(-c2noc(N3CCN(c4ccc(C)cc4)C(C)C3)n2)cc1OC (configuration not stated),1.58µM*
CCN(CC)S(=O)(=O)c1ccc(NC(=O)Cn2ncc3c([nH]c4ccccc43)c2=O)cc1,45.0%
CCOc1cc(=O)n2c(c1C(=O)Nc1cccc(C(F)(F)F)c1)CCCC2,0.1%
Cc1cccc2ncc(C(=O)NCc3cc4n(n3)CCCNC4)c(=O)n12,3.0%
O=C1COc2ccc(-c3ccncc3)nc2CN1Cc1ccc(C(F)(F)F)cc1,-33.0%[44.1 µM]
NCc1cccc(-c2ccc(F)cc2F)c1,12.6µM*
CNC(=O)[C@@H]1C[C@@H](O)CN1C1CCN(C(=O)c2ccc(Cc3c(C)noc3C)o2)CC1,1.8%
Cc1nn(CCC#N)c(C)c1[C@@H]1C=C[C@@H](NC(=O)Nc2ccccc2)C1,-15.7%[44.1 µM]
N#Cc1ccc(C(=O)Nc2ccc3c(N4CCCCC4)ncnc3c2)cc1,8.91µM*
CC(C)C[C@@H]1N[C@H](C(=O)NCC2CC2)Cc2cn(Cc3nccn3C)c3cccc1c23,-17.6%[44.1 µM]
CNC(=O)N1CCC(C2CCN(C(=O)Cn3cccn3)C2)CC1 (configuration not stated),5.0%
COC(=O)[C@H](Cc1ccc(OC)cc1)NC(=O)[C@@H]1CN(S(C)(=O)=O)CCN1S(=O)(=O)c1ccccc1,20.5%
COc1ccc(NC(=O)COc2cccc(-c3nnc4n3CCCC4)c2)cc1OC,7.94µM*
COc1ccc(C(=O)Nc2ccc3n(c2=O)C[C@H]2C[C@@H]3CN(C(=O)CCCC(=O)O)C2)cc1,-13.7%
SMILES,Pf Dd2 growth
COCCNS(=O)(=O)c1ccc2c(c1)CN(C(=O)Cn1cncn1)CC2,-17.4%
COc1ccc(-n2c(=O)c3c4c(sc3n3c(SCCC(C)C)nnc23)COC(C(C)C)C4)cc1 (configuration not stated),-10.8%
CCOC(=O)N1CCN(Cc2nc3cc(NC(=O)c4ccccc4OC)ccc3n2C(C)C)CC1,-1.5%
COCc1ccc(C(=O)N2CCC3(CC2)CC(c2ccccc2)C(=O)N3)o1 (configuration not stated),-2.4%
C#CCNC(=O)C[C@@H]1c2nc(NC(=O)c3c(F)cccc3F)sc2C[C@@H]2[C@](C)(CO)[C@H](O)CC[C@]21C,i
COc1cc(Cl)c(CN2CCC[C@H]2C(=O)O)cc1OC,-9.1%
O=C1CCN(C(=O)C2CCN(C(=O)c3nccc4ccccc34)CC2)CCCCCCN1,-2.2%
O=C(C[C@@H]1CCNC[C@@H]1Cc1cc(-c2ccc(F)cc2)on1)NCc1ccc(F)cc1,i
CCNC(=O)c1n[nH]c2c1CN(C(=O)c1ccc(OC(F)(F)F)cc1)CC2,i
COCCOc1ccc2c(n1)CCN(C(=O)CCn1nc(C)cc1C)C2,17.8%
O=C(C1CCN(S(=O)(=O)c2cccc3nonc23)CC1)N1CCN(c2ccccc2F)CC1,-2.4%
CCN(CC)CCOC(=O)c1ccc(Nc2c3c(nc4ccccc24)CCC3)cc1,7.08µM*
COCCN(CCOC)CC[C@@H]1CC[C@H](O)[C@@H](C(=O)NC2CC2)O1,17.3%[44.1 µM]
O=C1OCC2(CCN(Cc3ccn[nH]3)C2)N1Cc1ccccc1 (configuration not stated),-9.3%[44.1 µM]
O=C([C@@H]1C[C@@H](c2ccc(F)cc2)N(Cc2ccccc2)C1)N1CCN(c2ccccn2)CC1,7.08µM*
CCc1nc2nccc(-c3ccc(OC)cc3)n2n1,-11.1%
COc1ccc(CCNC(=O)c2ccc3c(c2)N(Cc2ccccc2)C(=O)c2ccccc2S3=O)cc1OC (configuration not stated),i
Cc1noc(C)c1CC(=O)N1CCC2(CC1)N(c1ccccc1)C(=O)CS2=O (configuration not stated),-5.7%
Cc1cc(C)c2c(=O)cc(C(=O)Nc3ccc(S(=O)(=O)Nc4nc(C)cc(C)n4)cc3)oc2c1,i
COc1ccc(C(=O)NC[C@@H]2C=C(C)[C@H](CC(=O)N3CCOCC3)C[C@H]2C(C)C)cc1,-29.9%[44.1 µM]
CN1CCN(C(=O)[C@@H]2CCC[C@@H](NCC3CC3)CN(C)C(=O)C2)CC1,-20.6%[44.1 µM]
COc1cccc(NC(=O)NC[C@H]2O[C@H](Cc3cc(COc4ccccc4)on3)CC[C@@H]2O)c1,i
COC(=O)[C@H](Cc1ccc(OC)cc1)NC(=O)[C@@H]1CN(C(=O)NC(C)C)CCN1C(=O)c1cccs1,-20.7%
CCc1ccc(C(=O)c2cn(CC(=O)Nc3cccc(OC)c3)c3ccc(OC)cc3c2=O)cc1,12.6µM*
Cc1ccc(NC(=O)Cn2ccn3nc4c(c3c2=O)CCCCC4)c(C)c1,-12.2%
SMILES,Pf Dd2 growth
Nc1ncc(-c2ccc(-c3cc(NC4CCCC4)nc4[nH]ccc34)cc2)[nH]1,8.91µM*
CC(NC(=O)c1ccc2nc(CCc3ccccc3)oc2c1)c1ccccc1 (configuration not stated),-21.7%
Cc1ccc(-n2nc3c(N4CCC(C(=O)NC(C)c5ccccc5)CC4)nnc(C)c3c2C)cc1 (configuration not stated),10µM*
COc1ccc(N2CCN(C3CCCN(CC4CC4)C3)CC2)cc1 (configuration not stated),4.8%
COc1ccc(CN[C@H]2C[C@@H](Cc3cc(CCO)on3)C2(C)C)cc1,i
CC1=C(c2ccc(F)cc2)S(=O)(=O)N=C1N1CCC(C(=O)NCCc2ccccc2)CC1,i
Cc1cccc(-c2nocc2CCC(=O)NC2CCN(Cc3ccccc3)CC2)c1,i
COc1ccccc1Cc1nc2ccccc2nc1SCC(=O)NCc1ccc(C)cc1,i
Cc1ccc(CNC(=O)c2ccc3c(c2)N(Cc2ccccc2)C(=O)c2ccccc2S3(=O)=O)cc1,-43.9%
O=C(Cn1ncc2c3ccccc3n(Cc3cccc(Cl)c3)c2c1=O)N1CCCCCC1,8.91µM*
Cc1cc(CN2CCC3(CC2)CN(C2CCC2)CC3CO)n(C)n1 (configuration not stated),i
CCc1cc(=O)n(CC(=O)N2CCN(c3ccc(OC)cc3)CC2)c(N2CCOCC2)n1,i
CS(=O)(=O)N1CCN(C(=O)c2cccs2)C[C@H]1C(=O)N[C@H]1CCCNC1=O,24.2%[44.1 µM]
CCOc1ccc2c(n1)CCN(C(=O)c1cc(C)nn1C)C2,9.0%
COc1cccc(Nc2sc(C(=O)c3ccc(F)cc3)c(N)c2C(=O)NCc2ccc(C)cc2)c1,10µM*
CCOC(=O)COc1ccc(/C=C(\C#N)c2nc3ccc(C)cc3[nH]2)cc1OC,i
COc1ccc(C(=O)N2C[C@@H](CO)[C@H](NC(C)=O)C2)c(OC)c1,21.0%
Cc1ccc(C(=O)c2cn(Cc3ccccc3)c3cc4c(cc3c2=O)OCCO4)cc1,i
O=C(CCc1conc1-c1cccc(F)c1)NC1CCCCC1,i
Cc1cc(C[C@@H]2COC[C@@H]2NC(=O)c2ccc(-c3noc(C4CC4)n3)cc2)on1,-8.2%
O=C(NCc1ccccc1)c1cn(C2CN(C(=O)NCC3CCCO3)C2)nn1 (configuration not stated),22.5%
CCN(CC)CCN(C(=O)c1ccco1)c1nc2ccc(Cl)cc2s1,-4.8%
O=C(NC1CCN(Cc2ccccc2)CC1)c1ccc(Cn2c(=O)c3ccccc3n(Cc3ccccc3)c2=O)cc1,-15.4%
Cc1ccc(CN2CCc3c(cc(C(=O)O)n3C)C2)cc1,i
C[S+](=O)([O-])N1CCn2c(nnc2C(N)c2ccccc2)C1 (configuration not stated),4.5%
